Out of some 340,000 compounds screened, about 1,700 (0.5%) were called active. The sample as a whole holds a higher share of actives than the screen did. Values without a mark were called inactive. Cut-off read from the data, not from the text of the source: active = inhibition above about 40%; inactive = the rest.

28 compounds from PubChem BioAssay AID504462 (Sanford-Burnham Center for Chemical Genomics, 2011) can be followed below.

In this test the target is Cysteine protease ATG4B (Homo sapiens) (UniProt Q9Y4P1). Description: blockers of ATG4B cysteine protease activity – biochemical, fluorescence, uHTS, primary screen (AID 504462). Conditions: ATG4B cleavage of LC3-PLA2, NBD-HPC fluorescence, 1 h; at 8.33 µM; stronger effect = higher value.
Cysteine protease ATG4B (Homo sapiens), sequence (Q9Y4P1 whole entry, looked up): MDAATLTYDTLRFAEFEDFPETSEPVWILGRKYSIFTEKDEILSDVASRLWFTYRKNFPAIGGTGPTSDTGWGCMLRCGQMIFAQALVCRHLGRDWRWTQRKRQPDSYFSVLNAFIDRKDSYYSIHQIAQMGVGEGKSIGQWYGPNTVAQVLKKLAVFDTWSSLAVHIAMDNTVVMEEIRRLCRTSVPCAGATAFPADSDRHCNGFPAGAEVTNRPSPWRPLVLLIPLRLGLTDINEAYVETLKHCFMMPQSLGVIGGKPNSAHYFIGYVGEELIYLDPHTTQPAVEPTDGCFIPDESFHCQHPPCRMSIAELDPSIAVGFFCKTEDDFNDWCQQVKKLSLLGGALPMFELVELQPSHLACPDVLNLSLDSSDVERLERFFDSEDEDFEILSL
For the compound `FC(F)(F)c1cccc(N/N=C/c2ccccc2)c1`, the inhibition is -3.29%.
In the case of `CS(=O)(=O)C1=NN2C(=N)/C(=C\c3ccc(OCCOc4ccccc4)cc3)C(=O)N=C2S1` it was -1.7%; in that of `Clc1ccccc1CSc1nnc(-c2ccco2)c(-c2ccco2)n1`, 54.2% (active); in that of `N#CCN(C(=O)COC(=O)C1CC2CCCC(C1)C2=O)c1ccccc1` (stereo not drawn), 1.42%.
Consider `O=C(c1ccco1)N1CCN(CC(=O)N(C2CCCCC2)C2CCS(=O)(=O)C2)CC1` (stereo not drawn), for which the inhibition is 0.94%.
Regarding `O=C1N=C(N2CCc3ccccc3C2)S/C1=C\c1ccc(O)cc1`, the inhibition was 67.7% (active).
`Cc1cccc(N2CCN(C(c3ccc(N(C)C)cc3)c3nnnn3C(C)(C)C)CC2)c1C` (stereo not drawn): the inhibition was -1.38%.
As for `COc1ccc(/C=C2\N=C3CCCN3C2=O)cc1`, the inhibition is 0.67%.
`CCc1ccccc1NC(=S)Nc1cc(OC)c(NC(=O)C(C)C)cc1OC`: the inhibition was 3.4%.
Consider `O=C1Nc2cc(Cl)c(Cl)cc2N(O)N1c1ccccc1Cl`, for which the inhibition is 0.16%.
For `COc1ccc(-n2nc3c(c2NC(=O)c2ccc(N4C(=O)CCC4=O)cc2)CSC3)cc1`, the inhibition was 1.88%.
Turning to `C=CCC1(CC=C)CCCN1C(=O)c1cc(COc2ccc(-n3cncn3)cc2)on1`, the inhibition is 7.84%.
`Cc1cccc(NC(=S)NCCc2ccc(Cl)cc2)c1C`: the inhibition is 48.4% (active).
In the case of `Cc1cc(NC(=O)CSc2nc(C(C)C)nc3sc4c(c23)CCC(C)C4)no1` (stereo not drawn) it was -8.31%.
In the case of `COc1ccc(CNC(=O)CCCn2nc(C)c([N+](=O)[O-])c2C)cc1`, the inhibition was 4.24%.
As to `Cc1nc2ccccc2c(-c2ccccc2)c1C(=O)c1ccccc1`, the inhibition was 80% (active).
For the compound `CC1CCN(C(=O)c2ccc(CSc3ccc(Cl)cc3)cc2)CC1`, the inhibition is 44% (active).
Consider `CCOC(=O)c1c(C)oc2ccc(OCC(=O)N(CC)CC)cc12`, for which the inhibition is -8.98%.
In the case of `Fc1ccc2c(c1)C(c1cccnc1)=NNC(c1cccs1)=N2` it was -1.31%; in that of `CCOc1ccc(-n2c(SCC(=O)OC)nc3sc4c(c3c2=O)CCN(C)C4)cc1`, 5.88%.
On to `NC(=O)Cn1cc(/C=N\NS(=O)(=O)c2ccccc2)c2ccccc21`, for which the inhibition was 3.11%.
Consider `Cc1ccc(-c2ccc(=O)n(Cc3ccc(F)cc3Cl)n2)cc1`, for which the inhibition was 17.9%.
With `CCOC(=O)c1ccc(NNC(C)=O)c([N+](=O)[O-])c1`, the inhibition is -7.65%.
For `CCC1OC(c2ccc([N+](=O)[O-])cc2)=Nc2ccccc21` (stereo not drawn), the inhibition is -2.62%.
For the compound `Cc1ccc(C(=O)Nc2c(C#N)c(C)c(C)n2Cc2ccccc2)cc1`, the inhibition is 15.5%.
In the case of `O=C1c2ccccc2C(=O)N1CCC(c1ccccc1)c1ccco1` (stereo not drawn) it was 15.9%; in that of `CCOc1ccc2c(c1)C(c1ccc(C)cc1)=NNC(c1ccc(C)cc1)=N2`, 65.9% (active); in that of `CCN1CCN(C(C(=O)NC2CCCC2)c2cc3c(cc2[N+](=O)[O-])OCO3)CC1` (stereo not drawn), -0.97%.
